Data as given in the supplement of paper PMC11001985.

compound: C#CCNC(=O)CCSSCCC(=O)NCCc1ccc(C=O)c(C=O)c1; assay: lysine labeling ratio R10:1 (500 µM / 50 µM probe), SILAC-ABPP in living cells; higher = lower intrinsic lysine reactivity toward the probe, active = 2 or less; conditions: HeLa; probe concentrations 500 vs 50 µM
Outline: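 An alkyne-tagged lysine probe with a disulfide linker labelled living HeLa cells in PBS at room temperature at either 50 µM or 500 µM, using SILAC light and heavy cells in forward and reverse label swaps. Lysates were mixed, clicked to biotin-azide, trypsin-digested, enriched on neutravidin, DTT-released, alkylated and measured by LC-MS/MS on a TIMS-TOF Pro. Each lysine's R is the filtered median high-probe/low-probe MS1 peptide ratio, combined as the median over forward and reverse replicates, with 20 as the upper limit.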

UniProt Q15149, sequence (Q15149 whole entry): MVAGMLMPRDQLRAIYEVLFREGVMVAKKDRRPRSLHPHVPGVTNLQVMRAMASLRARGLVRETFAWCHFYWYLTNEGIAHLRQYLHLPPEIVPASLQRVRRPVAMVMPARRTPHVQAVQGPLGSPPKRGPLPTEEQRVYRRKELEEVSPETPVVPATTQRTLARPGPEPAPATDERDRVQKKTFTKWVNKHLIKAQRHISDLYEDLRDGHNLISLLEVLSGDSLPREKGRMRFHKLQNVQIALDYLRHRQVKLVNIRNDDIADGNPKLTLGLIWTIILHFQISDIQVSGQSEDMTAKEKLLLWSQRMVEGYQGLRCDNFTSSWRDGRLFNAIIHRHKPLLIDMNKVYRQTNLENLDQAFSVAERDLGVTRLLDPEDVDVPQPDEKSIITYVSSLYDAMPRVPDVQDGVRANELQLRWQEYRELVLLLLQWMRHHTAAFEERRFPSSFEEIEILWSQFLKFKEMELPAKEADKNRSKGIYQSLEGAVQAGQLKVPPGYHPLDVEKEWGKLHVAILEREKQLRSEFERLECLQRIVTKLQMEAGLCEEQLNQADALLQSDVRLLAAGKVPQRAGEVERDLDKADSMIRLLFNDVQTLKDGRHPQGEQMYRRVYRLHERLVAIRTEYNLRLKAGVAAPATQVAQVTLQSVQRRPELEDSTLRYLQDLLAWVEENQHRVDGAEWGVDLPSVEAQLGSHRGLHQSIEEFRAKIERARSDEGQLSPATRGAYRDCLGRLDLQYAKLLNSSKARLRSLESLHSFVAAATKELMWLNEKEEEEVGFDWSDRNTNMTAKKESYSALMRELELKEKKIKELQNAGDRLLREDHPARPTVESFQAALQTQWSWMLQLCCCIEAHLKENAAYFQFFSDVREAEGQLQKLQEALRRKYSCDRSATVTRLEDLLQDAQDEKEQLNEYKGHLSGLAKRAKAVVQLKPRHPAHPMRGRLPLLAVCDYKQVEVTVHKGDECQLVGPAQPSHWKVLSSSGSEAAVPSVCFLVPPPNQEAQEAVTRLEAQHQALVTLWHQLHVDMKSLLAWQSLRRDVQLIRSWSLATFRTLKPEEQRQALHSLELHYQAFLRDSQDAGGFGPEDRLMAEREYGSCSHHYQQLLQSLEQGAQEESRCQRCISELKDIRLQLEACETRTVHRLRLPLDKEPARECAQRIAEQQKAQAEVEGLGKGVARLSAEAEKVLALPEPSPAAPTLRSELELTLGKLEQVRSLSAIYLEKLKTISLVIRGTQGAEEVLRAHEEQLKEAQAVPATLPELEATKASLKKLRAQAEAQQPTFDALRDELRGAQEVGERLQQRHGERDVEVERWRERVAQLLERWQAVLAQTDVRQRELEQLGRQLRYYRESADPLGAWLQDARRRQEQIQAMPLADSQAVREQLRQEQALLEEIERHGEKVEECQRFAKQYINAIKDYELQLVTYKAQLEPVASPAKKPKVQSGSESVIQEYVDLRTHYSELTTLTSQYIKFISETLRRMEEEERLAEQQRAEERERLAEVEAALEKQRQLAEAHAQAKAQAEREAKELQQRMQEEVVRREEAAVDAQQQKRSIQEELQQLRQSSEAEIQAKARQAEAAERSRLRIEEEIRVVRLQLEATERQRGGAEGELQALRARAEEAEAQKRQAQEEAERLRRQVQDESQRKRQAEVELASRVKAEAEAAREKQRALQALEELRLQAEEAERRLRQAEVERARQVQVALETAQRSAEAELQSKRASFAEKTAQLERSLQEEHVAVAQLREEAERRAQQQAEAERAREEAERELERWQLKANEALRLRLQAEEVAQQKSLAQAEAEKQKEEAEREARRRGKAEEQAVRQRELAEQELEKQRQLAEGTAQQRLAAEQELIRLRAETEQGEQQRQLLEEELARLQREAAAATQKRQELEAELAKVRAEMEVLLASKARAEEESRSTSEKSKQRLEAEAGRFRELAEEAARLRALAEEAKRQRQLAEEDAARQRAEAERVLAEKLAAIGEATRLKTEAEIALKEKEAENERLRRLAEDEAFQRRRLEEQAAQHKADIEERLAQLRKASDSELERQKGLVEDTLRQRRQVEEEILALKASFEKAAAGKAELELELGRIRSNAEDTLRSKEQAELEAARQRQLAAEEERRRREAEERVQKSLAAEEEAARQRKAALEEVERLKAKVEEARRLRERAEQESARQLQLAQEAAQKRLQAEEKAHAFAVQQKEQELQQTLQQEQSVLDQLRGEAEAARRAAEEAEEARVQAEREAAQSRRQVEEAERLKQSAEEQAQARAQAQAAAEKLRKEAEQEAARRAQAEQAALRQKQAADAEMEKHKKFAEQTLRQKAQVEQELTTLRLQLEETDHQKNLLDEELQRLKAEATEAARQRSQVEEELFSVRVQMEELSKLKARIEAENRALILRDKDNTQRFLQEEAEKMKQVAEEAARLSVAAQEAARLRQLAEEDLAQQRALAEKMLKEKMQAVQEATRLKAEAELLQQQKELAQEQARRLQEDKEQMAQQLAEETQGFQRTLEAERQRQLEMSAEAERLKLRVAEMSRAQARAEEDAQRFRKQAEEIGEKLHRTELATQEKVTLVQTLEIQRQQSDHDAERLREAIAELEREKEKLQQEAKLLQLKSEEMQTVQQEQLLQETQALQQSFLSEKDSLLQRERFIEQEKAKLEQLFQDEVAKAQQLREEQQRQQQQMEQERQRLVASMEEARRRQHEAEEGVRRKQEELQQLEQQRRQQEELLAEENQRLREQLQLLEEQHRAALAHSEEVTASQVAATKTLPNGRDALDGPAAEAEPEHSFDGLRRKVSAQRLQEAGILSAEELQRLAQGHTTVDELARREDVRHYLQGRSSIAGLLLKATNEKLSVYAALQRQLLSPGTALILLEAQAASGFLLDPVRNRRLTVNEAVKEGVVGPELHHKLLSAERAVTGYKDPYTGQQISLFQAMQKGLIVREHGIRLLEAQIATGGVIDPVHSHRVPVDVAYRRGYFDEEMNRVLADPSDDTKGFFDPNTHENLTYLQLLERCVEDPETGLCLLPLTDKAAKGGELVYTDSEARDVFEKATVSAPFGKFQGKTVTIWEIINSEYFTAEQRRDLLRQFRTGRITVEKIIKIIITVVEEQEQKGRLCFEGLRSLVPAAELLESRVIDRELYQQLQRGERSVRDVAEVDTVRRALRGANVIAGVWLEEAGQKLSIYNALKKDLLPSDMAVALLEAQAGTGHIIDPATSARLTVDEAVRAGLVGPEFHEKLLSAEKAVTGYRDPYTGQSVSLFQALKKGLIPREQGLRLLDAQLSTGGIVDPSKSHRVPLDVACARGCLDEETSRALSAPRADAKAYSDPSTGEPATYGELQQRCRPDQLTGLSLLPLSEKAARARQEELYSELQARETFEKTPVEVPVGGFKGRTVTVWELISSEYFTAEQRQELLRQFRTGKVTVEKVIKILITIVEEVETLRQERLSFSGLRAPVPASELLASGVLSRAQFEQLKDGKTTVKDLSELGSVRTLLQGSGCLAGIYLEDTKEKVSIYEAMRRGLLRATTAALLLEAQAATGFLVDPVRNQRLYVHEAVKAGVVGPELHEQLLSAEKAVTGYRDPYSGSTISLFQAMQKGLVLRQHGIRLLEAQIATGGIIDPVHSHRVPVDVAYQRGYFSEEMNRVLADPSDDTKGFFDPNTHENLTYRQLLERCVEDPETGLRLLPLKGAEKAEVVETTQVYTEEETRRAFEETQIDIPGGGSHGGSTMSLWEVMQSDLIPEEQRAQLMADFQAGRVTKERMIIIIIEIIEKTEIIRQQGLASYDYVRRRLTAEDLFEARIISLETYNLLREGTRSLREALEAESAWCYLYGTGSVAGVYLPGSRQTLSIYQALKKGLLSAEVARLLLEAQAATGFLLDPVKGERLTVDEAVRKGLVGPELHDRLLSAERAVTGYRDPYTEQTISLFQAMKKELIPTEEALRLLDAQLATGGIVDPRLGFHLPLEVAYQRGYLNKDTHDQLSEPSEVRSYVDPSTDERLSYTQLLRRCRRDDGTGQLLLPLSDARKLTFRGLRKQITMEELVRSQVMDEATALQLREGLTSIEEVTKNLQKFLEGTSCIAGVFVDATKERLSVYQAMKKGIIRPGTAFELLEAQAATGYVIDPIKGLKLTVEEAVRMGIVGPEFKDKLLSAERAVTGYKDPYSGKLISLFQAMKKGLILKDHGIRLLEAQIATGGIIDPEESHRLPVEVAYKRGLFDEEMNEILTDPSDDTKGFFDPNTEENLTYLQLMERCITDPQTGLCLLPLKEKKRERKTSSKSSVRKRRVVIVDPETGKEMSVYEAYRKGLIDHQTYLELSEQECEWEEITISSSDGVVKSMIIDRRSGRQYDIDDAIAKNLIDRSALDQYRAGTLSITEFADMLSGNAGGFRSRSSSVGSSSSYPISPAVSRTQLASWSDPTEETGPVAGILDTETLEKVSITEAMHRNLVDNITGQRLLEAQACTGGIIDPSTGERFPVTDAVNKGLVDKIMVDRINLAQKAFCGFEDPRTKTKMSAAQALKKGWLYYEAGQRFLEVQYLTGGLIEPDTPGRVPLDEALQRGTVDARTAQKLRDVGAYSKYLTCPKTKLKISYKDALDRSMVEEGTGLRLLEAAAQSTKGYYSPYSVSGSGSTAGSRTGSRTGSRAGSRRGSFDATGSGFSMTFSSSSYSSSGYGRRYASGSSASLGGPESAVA
UniProt P16949, sequence (P16949 whole entry): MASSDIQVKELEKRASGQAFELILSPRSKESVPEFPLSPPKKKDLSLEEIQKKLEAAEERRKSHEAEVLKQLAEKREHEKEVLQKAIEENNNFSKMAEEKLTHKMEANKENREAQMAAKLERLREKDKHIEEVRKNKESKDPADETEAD
UniProt P47756, sequence (P47756 whole entry): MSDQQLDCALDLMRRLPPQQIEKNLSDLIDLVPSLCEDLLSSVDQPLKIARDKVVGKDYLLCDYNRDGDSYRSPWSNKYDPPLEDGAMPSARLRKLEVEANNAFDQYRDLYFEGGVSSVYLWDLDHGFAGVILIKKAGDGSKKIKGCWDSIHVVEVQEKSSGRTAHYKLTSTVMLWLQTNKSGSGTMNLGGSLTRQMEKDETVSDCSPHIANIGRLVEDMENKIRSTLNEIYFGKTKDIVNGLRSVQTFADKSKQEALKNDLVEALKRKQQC

Q: With “XRCC5 (lysine site: K265) (UniProt P13010)” as the target, how does the “lysine labeling ratio R10:1” value read?
A: Its value is 3.42 (inactive).

Q: How did the “lysine labeling ratio R10:1” value turn out when “FRAS1 (lysine site: K380) (UniProt Q86XX4)” was run?
A: Its value is 2.25 (inactive).

Q: For “STMN1 (lysine site: K53) (UniProt P16949)”, which “lysine labeling ratio R10:1” value is on record?
A: Its value is 1.68 (active).

Q: With “CANX (lysine site: K118) (UniProt P27824)” as the target, how does the “lysine labeling ratio R10:1” value read?
A: The value was 2.15 (inactive).

Q: How did the “lysine labeling ratio R10:1” value turn out when “PDIA6 (lysine site: K245) (UniProt Q15084)” was run?
A: The value was 1.95 (active).

Q: How did the “lysine labeling ratio R10:1” value turn out when “LMAN1 (lysine site: K372) (UniProt P49257)” was run?
A: The value was 2.72 (inactive).

Q: “VAPA (lysine site: K211) (UniProt Q9P0L0)” was tested. Which “lysine labeling ratio R10:1” value did it give?
A: Its value is 4.3 (inactive).

Q: UniProt Q86V81 (lysine site: K134) was tested. Which “lysine labeling ratio R10:1” value did it give?
A: Its value is 4.23 (inactive).

Q: “SHMT2 (lysine site: K409) (UniProt P34897)” was tested. Which “lysine labeling ratio R10:1” value did it give?
A: Its value is 2.98 (inactive).

Q: How did the “lysine labeling ratio R10:1” value turn out when “NUCB1 (lysine site: K364) (UniProt Q02818)” was run?
A: The value was 2.75 (inactive).

Q: With “TM9SF2 (lysine site: K328) (UniProt Q99805)” as the target, how does the “lysine labeling ratio R10:1” value read?
A: Its value is 0.928 (active).

Q: How did the “lysine labeling ratio R10:1” value turn out when UniProt P62277 (lysine site: K70) was run?
A: The value was 6.69 (inactive).

Q: Which “lysine labeling ratio R10:1” value does the source give for UniProt Q15149 (lysine site: K877) here?
A: The value was 2.95 (inactive).

Q: For “FASN (lysine site: K1927) (UniProt P49327)”, which “lysine labeling ratio R10:1” value is on record?
A: The value was 1.05 (active).

Q: Which “lysine labeling ratio R10:1” value does the source give for UniProt Q15149 (lysine site: K597) here?
A: Its value is 3.48 (inactive).

Q: UniProt Q8WXI7 (lysine site: K13072) was tested. Which “lysine labeling ratio R10:1” value did it give?
A: The value was 11.1 (inactive).

Q: How did the “lysine labeling ratio R10:1” value turn out when “LAMB1 (lysine site: K1368) (UniProt P07942)” was run?
A: Its value is 1.59 (active).

Q: How did the “lysine labeling ratio R10:1” value turn out when “RPLP0 (lysine site: K106) (UniProt P05388)” was run?
A: The value was 0.868 (active).

Q: How did the “lysine labeling ratio R10:1” value turn out when UniProt P21589 (lysine site: K471) was run?
A: Its value is 1.6 (active).

Q: With “CAPZB (lysine site: K237) (UniProt P47756)” as the target, how does the “lysine labeling ratio R10:1” value read?
A: Its value is 1.4 (active).

Q: Which “lysine labeling ratio R10:1” value does the source give for “MISP (lysine site: K540) (UniProt Q8IVT2)” here?
A: Its value is 1 (active).

Q: How did the “lysine labeling ratio R10:1” value turn out when “ATP6AP1 (lysine site: K380) (UniProt Q15904)” was run?
A: Its value is 1.79 (active).

Q: How did the “lysine labeling ratio R10:1” value turn out when “CSPG4 (lysine site: K1711) (UniProt Q6UVK1)” was run?
A: Its value is 0.655 (active).

Q: How did the “lysine labeling ratio R10:1” value turn out when “RARS (lysine site: K471) (UniProt P54136)” was run?
A: Its value is 2.85 (inactive).

Q: How did the “lysine labeling ratio R10:1” value turn out when “CCT3 (lysine site: K381) (UniProt P49368)” was run?
A: The value was 2.81 (inactive).

Q: How did the “lysine labeling ratio R10:1” value turn out when “SH3BP4 (lysine site: K679) (UniProt Q9P0V3)” was run?
A: Its value is 3.02 (inactive).

Q: Which “lysine labeling ratio R10:1” value does the source give for “FAT1 (lysine site: K978) (UniProt Q14517)” here?
A: The value was 0.71 (active).

Q: Which “lysine labeling ratio R10:1” value does the source give for UniProt Q15149 (lysine site: K4027) here?
A: The value was 2.34 (inactive).

Q: With “FLNA (lysine site: K2607) (UniProt P21333)” as the target, how does the “lysine labeling ratio R10:1” value read?
A: The value was 6.14 (inactive).

Q: “RPL34 (lysine site: K85) (UniProt P49207)” was tested. Which “lysine labeling ratio R10:1” value did it give?
A: Its value is 1.67 (active).

Q: How did the “lysine labeling ratio R10:1” value turn out when UniProt Q15149 (lysine site: K2277) was run?
A: Its value is 0.748 (active).

Q: With “EZR (lysine site: K162) (UniProt P15311)” as the target, how does the “lysine labeling ratio R10:1” value read?
A: The value was 0.7 (active).

Q: How did the “lysine labeling ratio R10:1” value turn out when “FLNB (lysine site: K976) (UniProt O75369)” was run?
A: The value was 1.86 (active).

Q: With “CACNA2D1 (lysine site: K232) (UniProt P54289)” as the target, how does the “lysine labeling ratio R10:1” value read?
A: Its value is 3.57 (inactive).

Q: Which “lysine labeling ratio R10:1” value does the source give for “MSN (lysine site: K391) (UniProt P26038)” here?
A: The value was 1.79 (active).

Q: How did the “lysine labeling ratio R10:1” value turn out when UniProt P02533 (lysine site: K328) was run?
A: Its value is 11.3 (inactive).

Q: With “GPC1 (lysine site: K358) (UniProt P35052)” as the target, how does the “lysine labeling ratio R10:1” value read?
A: Its value is 1.32 (active).

Q: For “CACYBP (lysine site: K220) (UniProt Q9HB71)”, which “lysine labeling ratio R10:1” value is on record?
A: The value was 1.74 (active).

Q: How did the “lysine labeling ratio R10:1” value turn out when UniProt P62273 (lysine site: K13) was run?
A: Its value is 1.45 (active).

Q: With UniProt Q15149 (lysine site: K2274) as the target, how does the “lysine labeling ratio R10:1” value read?
A: Its value is 2.24 (inactive).
